According to PubChem BioAssay:
Active and inactive are the calls of the source. Unless noted, the rule behind the calls is not given here.

How the values were obtained:
[1] = test system: Wnt5a (protein binding on small-molecule microarray); test: small molecules binding Wnt5a protein – biophysical, small-molecule microarray, 635/667 nm fluorescence, primary screen (AID 1142); details: 635 nm fluorescence, higher = more signal;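 note: fluorescence read at 667 nm with signal to noise per printed feature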
[2] = ATP-based viability of Huh7 replicon cells – cell-based, CellTiter-Glo luminescence, basal, 48 h, cytotoxicity control for HCV replication inhibitor project, primary screen (AID 1143); details: higher = more signal, called active from +8 up or from −8 down;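 note: Huh7 hepatoma cells carrying a hepatitis C replication reporter with no stimulus; test concentration not given here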
[3] = Pseudomonas biofilm growth suppression – PAO1 strain, BacTiter-Glo luminescence, LB-PBS, primary screen (AID 1144); details: P. aeruginosa PAO1 biofilm, 12 h, higher = more signal
[4] = basal CRE-LacZ reporter activity in PC12 – cell-based, unstimulated, primary screen (AID 1145); details: no forskolin, luminescence, 4.5 h, higher = more signal, called active from +8 up or from −8 down
[5] = forskolin-driven CRE-LacZ activity in PC12 – cell-based, CRE-LacZ reporter, forskolin-stimulated, primary screen (AID 1146); details: luminescence, 4.5 h, higher = more signal, called active from +8 up or from −8 down;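 note: PC12 cells with 6xCRE LacZ reporter stimulated by forskolin 10 µM; beta-galactosidase reporter signal reflecting CREB driven transcription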
[6] = target: Streptavidin (Streptomyces avidinii) (UniProt P22629); test: compounds binding control protein streptavidin – biophysical, small-molecule microarray, 635/667 nm fluorescence, artefact control for SMM compound annotation, primary screen (AID 1147); details: higher = more signal;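 note: signal reflects streptavidin binding to arrayed compounds as a control protein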
[7] = probe aInhba binding on compound microarray – biochemical, small-molecule microarray, 635/667 nm fluorescence, primary screen (AID 1148); details: higher = more signal;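 note: score merges 667nm spot fluorescence with signal-to-noise for antibody binding to printed compounds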
Torsin-1A (Homo sapiens) [8] = target: Torsin-1A (Homo sapiens) (UniProt O14656); test: TOR1A wild-type binding on microarray – cell lysate, small-molecule microarray, lysate, 635/667 nm, primary screen (AID 1149); details: COS7 hTOR1A-WT lysate, 635 nm fluorescence, higher = more signal
Torsin-1A (Homo sapiens) [9] = target: Torsin-1A (Homo sapiens) (UniProt O14656); test: torsin A mutant lysate binding on microarrays – cell lysate, small-molecule microarray, COS7 lysate, 635/667 nm fluorescence, primary screen (AID 1150); details: COS7 hTOR1A mutant lysate, 635 nm fluorescence, higher = more signal;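 note: score pools 667 nm emission and signal to noise measuring lysate protein binding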
[10] = test system: Sonic hedgehog protein (Shh); test: Sonic hedgehog microarray binding compounds – biochemical, small-molecule microarray, 635/667 nm fluorescence, primary screen (AID 1151); details: 635 nm fluorescence, higher = more signal;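 note: Shh protein binding to compounds spotted on small-molecule microarray slides; score combines spot fluorescence intensity with signal-to-noise across triplicate slides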

Sequence of Streptavidin (Streptomyces avidinii) (P22629 whole entry, looked up): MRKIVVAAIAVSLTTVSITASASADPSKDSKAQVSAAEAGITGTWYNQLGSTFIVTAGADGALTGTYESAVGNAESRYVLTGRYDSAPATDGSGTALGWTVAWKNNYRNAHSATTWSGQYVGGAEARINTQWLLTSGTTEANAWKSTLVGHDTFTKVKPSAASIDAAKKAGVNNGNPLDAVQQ
Sequence of Torsin-1A (Homo sapiens) (O14656 whole entry, looked up): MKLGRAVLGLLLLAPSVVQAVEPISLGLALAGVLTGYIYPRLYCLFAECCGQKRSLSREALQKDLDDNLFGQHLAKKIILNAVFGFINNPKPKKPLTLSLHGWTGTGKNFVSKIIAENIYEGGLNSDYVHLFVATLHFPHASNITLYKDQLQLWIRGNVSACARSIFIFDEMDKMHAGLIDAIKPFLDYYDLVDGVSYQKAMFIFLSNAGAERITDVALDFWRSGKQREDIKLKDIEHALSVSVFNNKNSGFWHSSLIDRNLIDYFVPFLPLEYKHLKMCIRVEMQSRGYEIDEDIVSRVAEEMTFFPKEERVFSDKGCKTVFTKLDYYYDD

Row | Structure (SMILES) | composite z-score [1] | z-score [2] | z-score [3] | z-score [4] | z-score [5] | composite z-score [6] | composite z-score [7] | composite z-score (Torsin-1A (Homo sapiens) [8]) | composite z-score (Torsin-1A (Homo sapiens) [9]) | composite z-score [10]
1 | O=C1[C@H]2C=C(I)[C@H](C[C@@H]2OCCCCO)[C@@]12CO2 | -0.163 | 0.634 (inactive) | -0.0455 (inactive) | -0.235 (inactive) | 1.6 (inactive) | -0.162 | -0.025 | 0.953 | 0.625 | 0.745
2 | O=C(NCCN1CCOCC1)[C@@H]1c2ccccc2C(=O)N(Cc2cc(C(F)(F)F)cc(C(F)(F)F)c2)[C@H]1c1ccc(CO)cc1 | 0.556 | -0.0199 (inactive) | 0.623 (inactive) | 0.468 (inactive) | -0.713 (inactive) | -0.601 | 0.0154 | -0.027 | 0.133 | -0.211
3 | COCCOC(=O)N1C(=O)[C@@]2(c3ccccc31)[C@H](C(N)=O)[C@H]1C(=O)O[C@H](c3ccccc3)[C@H](c3ccccc3)N1[C@@H]2c1ccc(O)cc1 | 0.169 | -2.51 (inactive) | -0.166 (inactive) | -0.375 (inactive) | 0.06 (inactive) | -0.432 | -0.204 | 0.603 | 0.779 | 0.105
4 | CO[C@H]1O[C@H](CO)[C@@H](OC(=O)Nc2ccc(Br)cc2)[C@@H]2OC(=O)[C@H](Cc3cccc(Br)c3)C/C=C/C[C@@H](Cc3cccc(Br)c3)C(=O)O[C@@H]12 | -0.149 | -5.6 (inactive) | -2.06 (inactive) | -0.878 (inactive) | 0.243 (inactive) | -0.174 | 0.0387 | -0.541 | 0.384 | 1.58
5 | C#CCN1[C@@H](Cc2ccc(O)cc2)C(=O)O[C@H](Cc2ccccc2)[C@@H]1/C=C/C1CC1 | 0.0515 | -4.07 (inactive) | 1.75 (inactive) | 15.1 (active) | 1.42 (inactive) | -0.196 | -0.224 | 0.161 | 0.364 | 0.284
6 | Cc1ccc(S(=O)(=O)N2C[C@@H](C(=O)O)[C@H](Sc3ccccc3)C[C@H]2c2ccccc2)cc1 | 0.731 | -0.763 (inactive) | -0.103 (inactive) | -0.667 (inactive) | -0.356 (inactive) | 1.26 | 0.0403 | 0.301 | 0.714 | -0.156
7 | COC(=O)[C@H](Cc1ccccc1)N[C@H](/C=C/C1CC1)[C@@H](O)Cc1ccccc1 | -0.711 | -1.78 (inactive) | -0.555 (inactive) | 2.59 (inactive) | -1.23 (inactive) | -0.841 | -0.322 | -0.795 | -0.533 | -0.345
8 | CCCCCN1CC=CC23O[C@@H]4C=CCOC(=O)[C@@H]4[C@H]2C(=O)N(C(C)CO)[C@@H]3C1=O (stereo not given in full) | -0.614 | 0.463 (inactive) | 0.397 (inactive) | -0.216 (inactive) | -0.315 (inactive) | -0.541 | -0.128 | 0.909 | -0.979 | -0.424
9 | CO[C@H]1O[C@H](CO)[C@@H](OC(=O)Nc2ccc(Oc3ccccc3)cc2)[C@H](OC(=O)Nc2ccc3c(c2)OCO3)[C@@H]1OC(=O)Nc1ccc2c(c1)OCO2 | 1.31 | -2.74 (inactive) | -0.168 (inactive) | 0.502 (inactive) | -0.917 (inactive) | 0.894 | 0.415 | 0.626 | 1.58 | 1.66
10 | COCCOC(=O)N1C(=O)[C@@]2(c3cc(C#CCCO)ccc31)[C@H](c1ccc(OCCO)cc1)N1[C@H](c3ccccc3)[C@H](c3ccccc3)OC(=O)[C@H]1[C@@H]2C(N)=O | 0.711 | -1.47 (inactive) | 0.502 (inactive) | 0.209 (inactive) | 1.71 (inactive) | 0.266 | 0.364 | 0.271 | 0.569 | 0.811
11 | C=CCC(OC(C)=O)[C@@H]1[C@@H](N(Cc2ccc(-c3cccc(C(F)(F)F)c3)o2)C(=O)Cc2ccc(OC)cc2)c2cc(OCCCO)ccc2N1C(=O)c1ccc2ccccc2c1 (stereo not given in full) | -0.301 | -1.54 (inactive) | -1 (inactive) | -0.0247 (inactive) | 1.52 (inactive) | -0.445 | -0.128 | -2.27 | 0.168 | 0.804
12 | COC(=O)c1c(CC[C@@H](CO)NC(=O)NCCc2c[nH]c3ccccc23)oc(C(=O)Cc2ccccc2)c1C(=O)OC | -0.229 | -0.195 (inactive) | 0.604 (inactive) | 1.37 (inactive) | -0.713 (inactive) | -0.322 | -0.188 | 0.207 | 0.0487 | 0.0213
13 | COC(=O)c1c2oc(c1C(=O)OC)C(=O)N[C@@H](C(C)C)Cn1cc(nn1)C1(CCCCC1)NC(=O)N[C@H](CO)CC2 | 0.432 | 0.24 (inactive) | -0.377 (inactive) | 2.08 (inactive) | -0.178 (inactive) | 0.177 | -0.0477 | 0.935 | 0.48 | 0.246
14 | C#CCOc1ccc(C[C@@H](C(=O)OC)N(CC#C)[C@@H](/C=C/C2CC2)[C@H](O)Cc2ccccc2)cc1 | -0.589 | -2.59 (inactive) | 0.803 (inactive) | 14.9 (active) | 1 (inactive) | -0.57 | -0.183 | -1.18 | -0.489 | -0.34
15 | CCOC(=O)C1=CC[C@@H](c2ccc(C(F)(F)F)cc2)N(S(=O)(=O)c2ccc(C)cc2)[C@H]1c1ccccc1 | 0.328 | -4.89 (inactive) | 1.43 (inactive) | 0.986 (inactive) | -0.052 (inactive) | 1.5 | 0.316 | 0.504 | 0.658 | 0.0252
